# Source: PubChem BioAssay
# Calls of active or inactive are those of the source.
# Experiments:
# [1] = binders of probe aFSTL3 on microarray, primary screen, stem cell growth factor project, biochemical, small-molecule microarray, fluorescence 635/667 (AID 1064); conditions: higher = more signal;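 also: measures binding of the biotinylated anti-FSTL3 antibody to printed compounds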
# [2] = binders from COS7 lysate, DM2A8 probe, primary screen, torsin A project, cell lysate, small-molecule microarray, fluorescence 635/667 (AID 1065); conditions: higher = more signal, COS7 lysate expressing mutant human TOR1A
# [3] = binders of probe aFGF2 on microarray, primary screen, stem cell growth factor project, biochemical, small-molecule microarray, fluorescence 635/667 (AID 1067); conditions: higher = more signal;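 also: measures binding of biotinylated aFGF2 protein to printed compounds on slides; z-score merges feature fluorescence and signal-to-noise across triplicate slides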
# [4] = binders of probe aFGF10 on microarray, primary screen, stem cell growth factor project, biochemical, small-molecule microarray, fluorescence 635/667 (AID 1071); conditions: higher = more signal;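 also: score merges 667 nm spot intensity and signal to noise from triplicate slides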
# [5] = biological target: Neurogenic locus notch homolog protein 2 (Homo sapiens) (UniProt Q04721); assay: Notch2 binders on small-molecule microarrays, primary screen, biochemical, small-molecule microarray, 635 nm fluorescence, stem cell growth factors (AID 1073); conditions: Notch2 binding, higher = more signal
# [6] = biological target: Pro-neuregulin-1, membrane-bound isoform (Homo sapiens) (UniProt Q02297); assay: NRG1 binders on small-molecule microarrays, primary screen, psychiatric disease protein project, biochemical, small-molecule microarray, fluorescence 635/667 (AID 1075); conditions: NRG1 binding, 635 nm fluorescence, higher = more signal;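 also: score combines 667 nm spot fluorescence with signal to noise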
# [7] = system: Neuregulin-1 EGF-like domain; assay: binders of neuregulin-1 EGF-like domain, primary screen, biochemical, small-molecule microarray, 635 nm fluorescence (AID 1081); conditions: small-molecule microarray binding, higher = more signal;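 also: binding of the protein to compounds printed on small-molecule microarray slides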
# [8] = FRG1 promoter luciferase signal modulators, primary screen, FRG1 inhibition for FSHD, cell-based, C2C12 myotubes, firefly/Renilla luciferase, luminescence (AID 1084); conditions: higher = more signal, called active from +8 up or from −8 down
# [9] = binders of probe aFST on microarray, primary screen, stem cell growth factor project, biochemical, small-molecule microarray, fluorescence 635/667 (AID 1086); conditions: higher = more signal;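 also: score merges 667 nm fluorescence with signal-to-noise of each printed compound spot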
# [10] = binders of probe aHhip on microarray, primary screen, stem cell growth factor project, biochemical, small-molecule microarray, fluorescence 635/667 (AID 1087); conditions: higher = more signal;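 also: score merges spot fluorescence at 667nm with spot signal to noise ratio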
# [11] = system: PRMT1 (protein arginine N-methyltransferase 1); assay: PRMT1 binders on small-molecule microarrays, primary screen, biochemical, small-molecule microarray, 635 nm fluorescence (AID 1088); conditions: small-molecule microarray binding, higher = more signal;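 also: binding of Prmt1 protein to compounds spotted on small-molecule microarray slides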
# [12] = yeast growth modulation, basal conditions, primary screen, YJM789 clinical isolate, OD600, 24 h (AID 1089);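 also: growth of clinical yeast isolate S. cerevisiae YJM 789 seeded 1000 cells per well; test concentration not given here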; conditions: S. cerevisiae YJM789 growth, higher = more signal, called active from +8 up or from −8 down
# [13] = fission yeast growth modulation, primary screen, strain 972, OD600, 24 h, no modulator (AID 1090);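 also: basal condition with compound alone and no growth modifier present; test concentration not given here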; conditions: S. pombe 972 growth, higher = more signal, called active from +8 up or from −8 down
# [14] = S. cerevisiae growth modulation with rapamycin, primary screen, strain BY4716, OD600, 96 h (AID 1091); conditions: higher = more signal, called active from +8 up or from −8 down; also: test concentration not given here
# [15] = biological target: Torsin-1A-interacting protein 2 (Homo sapiens) (UniProt Q8NFQ8); assay: LULL1 binders on small-molecule microarray, primary screen, cell lysate, human LULL1 lysate, 635/667 nm fluorescence (AID 1092); conditions: hLULL1 lysate binding, 635 nm fluorescence, higher = more signal;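 also: probe is lysate of COS7 cells overexpressing human LULL1; score merges per-feature 667 nm fluorescence with signal-to-noise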
# [16] = E. coli growth modulation, two-sided OD650, primary screen, E. coli filamentation project, strain DRC41, 24 h (AID 1093); conditions: OD650, 24 h, higher = more signal, called active from +8 up or from −8 down;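 also: MC1000 strain lacking acrAB efflux and sulA so SOS filamentation is blocked; test concentration not given here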
# [17] = small-molecule microarray binders of probe aLefty2, primary screen, biochemical, biotinylated probe, 635/667 nm fluorescence (AID 1094); conditions: higher = more signal;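 also: score merges spot fluorescence near 667 nm with spot signal-to-noise ratio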
# [18] = system: Noggin (protein binding on small-molecule microarray); assay: Noggin binders on small-molecule microarray, primary screen, biochemical, 635/667 nm fluorescence (AID 1095); conditions: 635 nm fluorescence, higher = more signal;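 also: score merges 667 nm feature fluorescence with signal to noise over triplicate slides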
# [19] = biological target: Neurogenic locus notch homolog protein 3 (Homo sapiens) (UniProt Q9UM47); assay: NOTCH3 binders on small-molecule microarray, primary screen, biochemical, 635/667 nm fluorescence (AID 1096); conditions: NOTCH3 binding, 635 nm fluorescence, higher = more signal
# [20] = small-molecule microarray binders of probe aEGFR, primary screen, biochemical, biotinylated probe, 635/667 nm fluorescence (AID 1097); conditions: higher = more signal;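 also: probe is a biotinylated anti-EGFR antibody binding compounds printed on slides; score combines fluorescence near 667 nm and signal to noise of each spot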
# Sequence of Neurogenic locus notch homolog protein 3 (Homo sapiens) (Q9UM47 whole entry, looked up): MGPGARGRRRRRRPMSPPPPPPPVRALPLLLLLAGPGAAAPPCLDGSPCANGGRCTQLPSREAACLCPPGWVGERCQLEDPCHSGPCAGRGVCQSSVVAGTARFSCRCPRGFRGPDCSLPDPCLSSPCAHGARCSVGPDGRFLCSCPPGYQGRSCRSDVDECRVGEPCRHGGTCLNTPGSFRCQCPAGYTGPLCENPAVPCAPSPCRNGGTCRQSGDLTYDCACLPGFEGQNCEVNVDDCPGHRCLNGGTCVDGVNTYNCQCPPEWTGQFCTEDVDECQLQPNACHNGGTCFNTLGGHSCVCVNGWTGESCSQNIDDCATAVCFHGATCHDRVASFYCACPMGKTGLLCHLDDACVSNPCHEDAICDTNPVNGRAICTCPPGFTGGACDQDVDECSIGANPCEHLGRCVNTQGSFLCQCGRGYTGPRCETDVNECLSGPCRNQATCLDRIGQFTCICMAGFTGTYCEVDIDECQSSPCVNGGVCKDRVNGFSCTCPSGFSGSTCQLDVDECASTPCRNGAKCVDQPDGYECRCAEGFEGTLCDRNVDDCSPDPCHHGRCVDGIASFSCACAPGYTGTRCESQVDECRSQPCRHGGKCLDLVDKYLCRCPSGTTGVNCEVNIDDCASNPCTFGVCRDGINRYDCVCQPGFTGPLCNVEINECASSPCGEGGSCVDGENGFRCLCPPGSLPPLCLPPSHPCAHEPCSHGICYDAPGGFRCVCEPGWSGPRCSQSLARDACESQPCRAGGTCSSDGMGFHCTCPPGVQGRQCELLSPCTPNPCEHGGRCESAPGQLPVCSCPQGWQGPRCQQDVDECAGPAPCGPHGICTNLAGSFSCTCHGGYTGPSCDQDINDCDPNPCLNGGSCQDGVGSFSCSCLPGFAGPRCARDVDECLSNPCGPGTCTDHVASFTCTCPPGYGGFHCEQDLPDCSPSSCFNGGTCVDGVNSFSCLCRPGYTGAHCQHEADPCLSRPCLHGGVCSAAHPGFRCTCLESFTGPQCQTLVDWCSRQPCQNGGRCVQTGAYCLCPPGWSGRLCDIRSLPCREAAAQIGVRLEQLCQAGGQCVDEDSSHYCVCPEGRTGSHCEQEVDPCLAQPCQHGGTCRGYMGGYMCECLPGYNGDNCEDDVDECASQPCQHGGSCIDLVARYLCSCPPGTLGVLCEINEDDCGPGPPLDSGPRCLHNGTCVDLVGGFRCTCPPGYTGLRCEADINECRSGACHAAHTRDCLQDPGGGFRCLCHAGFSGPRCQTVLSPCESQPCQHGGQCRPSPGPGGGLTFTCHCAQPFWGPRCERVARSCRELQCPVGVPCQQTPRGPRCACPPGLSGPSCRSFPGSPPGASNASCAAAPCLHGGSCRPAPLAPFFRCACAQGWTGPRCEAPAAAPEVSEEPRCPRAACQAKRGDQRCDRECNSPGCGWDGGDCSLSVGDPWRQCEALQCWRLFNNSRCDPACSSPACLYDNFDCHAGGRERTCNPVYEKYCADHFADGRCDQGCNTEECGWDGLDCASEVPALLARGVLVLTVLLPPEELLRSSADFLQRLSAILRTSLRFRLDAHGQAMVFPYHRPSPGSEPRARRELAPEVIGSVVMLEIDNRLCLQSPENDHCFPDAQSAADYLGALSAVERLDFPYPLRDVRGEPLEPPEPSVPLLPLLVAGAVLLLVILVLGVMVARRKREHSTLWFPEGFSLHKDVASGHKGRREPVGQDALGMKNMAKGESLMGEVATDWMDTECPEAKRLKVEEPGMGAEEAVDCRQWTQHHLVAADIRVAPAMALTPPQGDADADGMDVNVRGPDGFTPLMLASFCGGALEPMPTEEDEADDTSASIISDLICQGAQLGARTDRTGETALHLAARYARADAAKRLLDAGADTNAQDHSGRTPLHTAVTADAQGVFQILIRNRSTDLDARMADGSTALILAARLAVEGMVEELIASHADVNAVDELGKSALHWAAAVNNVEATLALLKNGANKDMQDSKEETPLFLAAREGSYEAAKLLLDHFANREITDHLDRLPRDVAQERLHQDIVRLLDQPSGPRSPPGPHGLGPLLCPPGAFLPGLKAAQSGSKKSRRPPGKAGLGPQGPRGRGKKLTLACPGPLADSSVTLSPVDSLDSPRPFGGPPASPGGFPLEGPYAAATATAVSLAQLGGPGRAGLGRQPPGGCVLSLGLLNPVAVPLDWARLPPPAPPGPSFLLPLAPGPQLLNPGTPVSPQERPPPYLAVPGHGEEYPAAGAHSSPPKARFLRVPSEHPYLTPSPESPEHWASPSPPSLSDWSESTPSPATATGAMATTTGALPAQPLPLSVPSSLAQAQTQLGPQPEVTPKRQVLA
# Sequence of Pro-neuregulin-1, membrane-bound isoform (Homo sapiens) (Q02297 whole entry, looked up, the tested form may be a part, canonical isoform): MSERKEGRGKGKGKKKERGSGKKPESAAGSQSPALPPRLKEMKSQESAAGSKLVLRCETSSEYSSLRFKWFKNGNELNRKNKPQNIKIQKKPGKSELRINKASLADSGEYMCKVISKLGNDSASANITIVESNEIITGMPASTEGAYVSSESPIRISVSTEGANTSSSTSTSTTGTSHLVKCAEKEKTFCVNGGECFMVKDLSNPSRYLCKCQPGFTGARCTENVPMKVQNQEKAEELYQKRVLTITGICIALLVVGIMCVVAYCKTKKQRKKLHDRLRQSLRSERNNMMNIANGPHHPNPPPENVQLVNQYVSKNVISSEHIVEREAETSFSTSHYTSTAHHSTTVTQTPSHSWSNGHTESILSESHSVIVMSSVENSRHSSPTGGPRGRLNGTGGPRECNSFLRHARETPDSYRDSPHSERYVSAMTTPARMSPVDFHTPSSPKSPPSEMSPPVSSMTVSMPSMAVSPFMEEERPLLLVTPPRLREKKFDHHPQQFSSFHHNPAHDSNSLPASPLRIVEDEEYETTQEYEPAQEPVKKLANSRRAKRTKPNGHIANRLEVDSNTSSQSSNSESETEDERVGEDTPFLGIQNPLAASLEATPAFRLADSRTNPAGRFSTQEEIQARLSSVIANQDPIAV
# Sequence of Torsin-1A-interacting protein 2 (Homo sapiens) (Q8NFQ8 whole entry, looked up): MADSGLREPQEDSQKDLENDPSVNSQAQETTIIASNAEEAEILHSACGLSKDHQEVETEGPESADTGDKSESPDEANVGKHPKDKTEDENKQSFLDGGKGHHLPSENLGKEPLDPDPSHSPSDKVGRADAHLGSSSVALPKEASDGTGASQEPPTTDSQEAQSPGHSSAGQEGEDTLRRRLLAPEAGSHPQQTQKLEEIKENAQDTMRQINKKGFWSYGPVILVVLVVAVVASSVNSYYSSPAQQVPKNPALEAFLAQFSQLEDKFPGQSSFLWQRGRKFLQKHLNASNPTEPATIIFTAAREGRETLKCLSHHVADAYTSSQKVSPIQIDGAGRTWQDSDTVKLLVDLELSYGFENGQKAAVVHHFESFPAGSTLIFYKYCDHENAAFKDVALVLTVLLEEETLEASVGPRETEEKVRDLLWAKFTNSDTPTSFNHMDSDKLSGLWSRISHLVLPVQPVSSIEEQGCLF
Compound,composite z-score [1],composite z-score [2],composite z-score [3],composite z-score [4],composite z-score [5],composite z-score [6],composite z-score [7],z-score [8],composite z-score [9],composite z-score [10],composite z-score [11],z-score [12],z-score [13],z-score [14],composite z-score [15],z-score [16],composite z-score [17],composite z-score [18],composite z-score [19],composite z-score [20]
[N-]=[N+]=Nc1ccccc1C[C@@]1(C(N)=O)N=C(c2ccc(OCCCO)cc2)O[C@@H]1c1ccccc1,1.57,0.49,0.0249,0.296,0.975,1.05,1.16,1.23 (inactive),0.784,-0.181,0.683,-0.501 (inactive),-0.371 (inactive),-0.481 (inactive),2.06,0.0722 (inactive),0.316,-0.754,0.156,-0.0455
Cc1cc2c(nc1C)CCCN2CC(O)CN1CCN(C)CC1 (stereo not given),0.499,0.382,0.0138,0.575,0.273,0.462,0.346,-0.323 (inactive),0.758,0.744,1.25,-0.525 (inactive),0.277 (inactive),-0.856 (inactive),0.9,-0.384 (inactive),-0.294,0.578,0.915,-0.169
COC(=O)[C@H](C)NC(=O)[C@@H](C)CO,-0.329,1.2,-0.116,0.75,0.591,0.515,1.04,-0.256 (inactive),0.357,0.316,1.46,0.0198 (inactive),-0.0164 (inactive),0.669 (inactive),1.68,-0.8 (inactive),-0.0607,0.67,1.07,-0.0578
Cc1cc(C)c(-c2cc([C@H](C)ON=C3[C@H]4CCn5c(=O)n(-c6ccccc6)c(=O)n5[C@H]4[C@H](O)[C@@H]4O[C@H]34)on2)c(C)c1,-0.437,1.55,0.0168,0.481,0.471,0.463,0.0257,-0.793 (inactive),0.484,0.0024,0.432,0.566 (inactive),-1.84 (inactive),0.0884 (inactive),1.83,0.771 (inactive),-0.133,0.627,0.766,-0.0978
O=C1C2C=CC(C(O)c3ccc([N+](=O)[O-])cc3)N(Nc3ccc([N+](=O)[O-])cc3)C2C(=O)N1c1ccccc1 (stereo not given),0.25,-0.0145,0.154,1.13,1.63,1.55,1.17,-0.164 (inactive),1.02,0.178,1.46,0.664 (inactive),1.53 (inactive),3.26 (inactive),3.28,-0.956 (inactive),0.198,-0.238,1.04,0.387
CCCNC(=O)OC[C@H]1O[C@H](CCON=C2[C@H]3CCn4c(=O)n(-c5ccccc5)c(=O)n4[C@H]3[C@H](O)[C@@H]3O[C@H]23)C=C[C@@H]1Oc1ccc(OC)cc1,-0.362,0.447,-0.0885,0.406,0.774,-0.248,0.0894,-0.257 (inactive),0.214,-0.0994,0.615,-0.285 (inactive),0.0063 (inactive),-0.0824 (inactive),0.507,0.317 (inactive),-0.234,0.388,0.242,-0.253
C[C@@H](c1ccccc1)N1C(=O)[C@H]2[C@H]3[C@H](O)[C@H](O)CC(=NNC(=O)OCc4ccccc4)[C@H]3CC[C@H]2C1=O,0.512,0.16,-0.129,0.201,0.382,-0.207,-0.451,0.0168 (inactive),0.366,-0.236,-0.26,0.547 (inactive),0.408 (inactive),0.698 (inactive),0.71,0.687 (inactive),0.2,0.124,-0.246,0.229
CC(C)C[C@@H]1NC(=O)[C@H]2C[C@@H](C(=O)O)[C@@H](c3ccc(O)cc3)N2C1=O,1.29,1.31,-0.087,-0.211,-0.506,1.47,1.29,6.75 (inactive),0.123,0.613,0.879,0.634 (inactive),-0.213 (inactive),1.83 (inactive),1.15,0.831 (inactive),0.449,0.4,0.436,0.0577
CCOC(=O)C[C@H]1[C@H](OC(=O)c2ccc(C(=O)c3ccccc3)cc2)[C@@H](NC(=O)c2ccc(-c3ccccc3)cc2)c2cc(OCCCO)ccc2N1C(=O)c1ccc2ccccc2n1,-0.378,0.292,-0.0685,0.773,0.643,0.5,0.927,0.0728 (inactive),0.465,-0.193,1.44,-1.05 (inactive),0.0048 (inactive),0.276 (inactive),2.29,1.44 (inactive),-0.19,0.609,1,-0.109
CCCC=C(CCC)[C@@H](NC(=O)c1ccc(-c2ccccc2)cc1)c1ccc(C(=O)OC)cc1,0.0763,-0.719,0.0827,0.0375,1.51,0.746,0.824,0.348 (inactive),0.801,1.81,0.665,0.806 (inactive),1.77 (inactive),1.93 (inactive),3.33,-0.665 (inactive),0.0997,0.0811,1.07,-0.022
COC(=O)[C@@H]1N=C(c2ccc(OCCCO)cc2)O[C@@H]1c1ccccc1N=[N+]=[N-],1.64,0.308,-0.006,-0.282,0.124,1.79,1.18,3.42 (inactive),0.864,0.189,1.5,-2.6 (inactive),-7.5 (inactive),-1.15 (inactive),3.01,1.2 (inactive),0.19,-0.179,0.487,-0.027
CC=CC1=C(CO)[C@H](O)[C@H]2O[C@H]2[C@H]1O,-0.659,0.253,-0.027,0.166,-0.0482,-0.157,0.583,-0.0975 (inactive),-0.191,0.0881,1.23,0.505 (inactive),0.317 (inactive),1.12 (inactive),-0.0789,0.131 (inactive),-0.24,0.834,0.67,-0.0382
CC(CCN1CCCCc2nc(C)c(C)cc21)=NOC(C)CN1CCCc2nc(C)c(C)cc21 (stereo not given),0.0516,0.471,0.196,0.943,1.52,1.35,1.06,1.28 (inactive),1.24,0.82,1.52,-1.19 (inactive),-1.06 (inactive),-0.321 (inactive),2.91,0.162 (inactive),0.447,1.07,1.04,0.509
O=C1[C@H]2[C@H]3[C@H](O)[C@H](O)CC(=NOC[C@@H](O)COCc4ccco4)[C@H]3CC[C@H]2C(=O)N1c1cccc(Oc2ccccc2)c1,-0.0639,1.55,-0.187,-0.0105,-1.31,0.141,0.603,-0.425 (inactive),-0.266,-0.16,-0.267,-0.19 (inactive),0.549 (inactive),-0.502 (inactive),-0.306,0.354 (inactive),-0.172,1.55,-0.413,-0.174
COc1ccc(O[C@H]2C=C[C@@H](c3ccccc3)O[C@@H]2COC(=O)CCC(C)=NOC(C)CN2CCCCc3nc(C)c(C)cc32)cc1 (stereo not given in full),0.614,-0.017,-0.164,-0.102,-0.763,-0.0663,0.106,0.766 (inactive),-0.62,-0.226,-0.285,-0.258 (inactive),-1.87 (inactive),-0.889 (inactive),0.283,1.14 (inactive),-0.0769,0.294,-1.33,-0.0614
O=C1[C@H]2[C@H]3[C@H](O)[C@H](O)CC(=NO[C@@H]4O[C@H](CO)[C@@H](O)[C@H](O)[C@H]4O)[C@H]3CC[C@H]2C(=O)N1Cc1ccc2c(c1)OCO2,0.606,1.53,-0.104,-0.103,-0.475,0.266,0.592,-0.0585 (inactive),0.319,-0.132,0.661,0.827 (inactive),0.918 (inactive),-0.297 (inactive),2.14,0.529 (inactive),0.0835,-0.246,-0.133,-0.17
O=C1O[C@@H](c2ccccc2)[C@@H](c2ccccc2)N2[C@@H](c3ccc(O)cc3)[C@]3(C(=O)Nc4ccccc43)[C@@H](C(=O)O)[C@H]12,-0.149,0.227,-0.0969,0.46,0.0863,1.67,1.08,-1.09 (inactive),0.231,-0.0212,1.24,0.462 (inactive),-0.253 (inactive),-0.408 (inactive),2.45,1.14 (inactive),-0.0753,-0.335,0.166,-0.041
CC(CCC(=O)OC[C@H]1O[C@H](C#Cc2ccccc2)C=C[C@@H]1Oc1ccc(C)cc1)=NOC[C@@H](O)COCc1ccco1,0.348,-2.21,0.0388,-3.02,-2.5,-0.837,-0.295,-0.948 (inactive),-1.94,-0.389,-0.25,0.594 (inactive),0.134 (inactive),0.108 (inactive),-0.486,0.147 (inactive),-0.356,-3.08,-1.76,-0.428
COCCOC(=O)N1C(=O)[C@@]2(c3cc(C#CC4(O)CCCCCC4)ccc31)[C@H](C(=O)N1CCN(c3ncccn3)CC1)[C@H]1C(=O)O[C@H](c3ccccc3)[C@H](c3ccccc3)N1[C@@H]2c1ccc(OCCO)cc1,-0.266,0.318,0.192,0.727,1.24,0.939,1.33,0.401 (inactive),0.517,0.107,1.53,2.12 (inactive),1.35 (inactive),5.93 (inactive),2.61,2.25 (inactive),-0.0075,1.64,1.08,0.0779
